Active and inactive are the calls of the source. The calls were made as follows: active = hit-call score of the fitted dose curve at least 0.9, where 1 is the maximum; inactive = score below 0.9.
read-out: Paternally Expressed 10 (PEG10), PEG10 (gene 23089); test: LTEA_HepaRG_PEG10: Life Technologies and Expression Analysis (LTEA) Assay for Paternally Expressed 10 (PEG10) using HepaRG (AID 2283520); conditions: mRNA level, 48 h; actives raise or lower the signal;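 as to AC50: PEG10 transcript by qRT-PCR normalised to ACTB GAPDH and POLR2A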
Protocol: LTEA_HepaRG is a cell based, multiplexed-readout assay that uses HepaRG, a human liver cell line, with measurements taken at 48 hours after chemical dosing on a 96-well plate.LTEA_HepaRG_PEG10 is one of 102 assay component(s) measured in the LTEA HepaRG cell culture assay. It is a marker of Cell proliferation, survival, death.Data from the assay component LTEA_HepaRG_PEG10 was analyzed into 1 endpoint. This assay endpoint, LTEA_HepaRG_PEG10, was analyzed with bidirectional fitting relative to DMSO as the negative control and baseline of activity. Using a type of inducible reporter, measures of mRNA induction for gain or loss-of-signal activity can be used to understand regulation of transcription factor activity. To generalize the intended target to other relatable targets, this assay endpoint is annotated to the dna binding intended target family, where the subfamily is xenobiotic metabolism.
A total of 1060 chemcials from the ToxCast library were tested in eight-point concentration-response experiments. Cell culture and cytotoxicity assays were conducted at Thermo Fisher Scientific's Custom Services facility (Madison, WI). A single lot of human HepaRG cells (Thermo Fisher Scientific, Frederick, MD) was used for the cell culture experiments. 96-well format collagen type I coated plates of human HepaRG cells were prepared using established methods. Briefly, cryopreserved HepaRG cells were thawed, plated at a density of approximately 100,000 cells/well in HepaRG Thaw, Plate, and General Purpose media (HPRG770, Thermo Fisher Scientific), and incubated for 48 hours. 0.5% DMSO was selected as vehicle control to balance the requisite need of DMSO in HepaRG cultures to maintain differentiation (for example, baseline metabolism, proportions of hepatocytes vs. cholangiocytes), while enabling further hepatic receptor pathway activation (for example, PXR and CAR) in response to chemical exposure. 48 hours after plating, the culture medium was replaced with HepaRG Serum-Free Incudtion Media. Cells were exposed to each test chemical in duplicate and maintained in CO2 incubators for another 48 hours. Chemical plates were thawed to room temperature and 200x concentrations of treatment groups were prepared. 8-point conentration-reponse curves were made with the highest exposure at 100 uM, followed by half-log dilutions, all in 0.5% DMSO. Each test plate contained variouse controls, induction positive controls (1mM phenobarbital), cytotoxicity positive controls ([…] aflatoxin B1), vehicle controls (0.5% DMSO), and total lysis controls (0.5% DMSO). Cell morphology images were taken using an Essen IncuCyte FLR automated microscope, with six 96-well plates imaged in about 24 minutes. Images were captured and exported and JPEG files. Spent culture media was transfered to black-well plates for the LDH assay, and remaining media was sorted at -80 C for later use. Cells were treated with RLT buffer and frozen until shipped for gene expression analysis. Total RNA was isolated from the cell suspension in 75 uL of Buffer RLT (Qiagen, Germantown, MD 20874) by Quintiles/Expression Analysis (Durham, NC) using a custom isolation procedure. Total RNA from each plate well was transferred to a preamplification plate. Fluidigm's 96.96 Dynamic ArrayTM (Fluidigm, Amsterdam, the Netherlands) technology was used for gene expression analyses by quantitative reverse transcription polymerase chain reaction (qRT-PCR, performed by Quintiles/Expression Analysis, Durham, NC)89. Standard TaqManTM Assays (Applied Biosystems/ThermoFisher Scientific, Foster City, CA) were used to assess the expression of 93 genes selected based on their selectivity and sensitivity to important hepatic receptors known to be modulated by environmental chemicals; importance in human hepatocyte functionality; and hepatotoxicity. […]

SMILES	outcome	AC50
CCCN(CCC)N=O	inactive	
Cc1ccccc1CO[C@@H]1C[C@@]2(C(C)C)CC[C@]1(C)O2	inactive	
O=C(NC(=O)c1cc(F)c(F)cc1Cl)Nc1cc(F)ccc1N1CCC(C(=O)O)CC1		25 µM (active)
Cc1cccc(C)c1N	inactive	
CCNc1nc(NC(C)C)nc(SC)n1		12.4 µM (active)
NS(=O)(=O)C(F)(F)C(F)(F)C(F)(F)C(F)(F)C(F)(F)C(F)(F)C(F)(F)C(F)(F)F		5.02 µM (active)
Oc1ccc(Cl)cc1Cl	inactive	
C[C@]12CCC(=O)C=C1CC[C@@H]1[C@@H]2CC[C@@]2(C)[C@H]1CC[C@]2(C)O		2.07 µM (active)
O=C(NC(=O)c1c(F)cccc1F)Nc1cc(Cl)c(OC(F)(F)C(F)F)c(Cl)c1	inactive	
Cc1ccccc1[N+](=O)[O-]	inactive	
Oc1c(Cl)c(Cl)c(Cl)c(Cl)c1Cl		2.11 µM (active)
Cc1ccccc1O	inactive	
O=C(O)C(F)(F)C(F)(F)C(F)(F)C(F)(F)C(F)(F)F	inactive	
CC(C)(c1ccccc1)c1ccc(O)cc1		84.7 µM (active)
C=CC(N)=O	inactive	
CC1=C2C[C@H]3[C@@H](CC=C4C[C@@H](O)CC[C@@]43C)[C@@H]2CC[C@]12O[C@@H]1C[C@H](C)CN[C@H]1[C@H]2C	inactive	
CN(C)CCO	inactive	
CC(C)C(=O)OCC(C)(C)C(OC(=O)C(C)C)C(C)C (stereo not given)	inactive	
Nc1ccc(-c2ccc(N)cc2)cc1		2.2 µM (active)
CN(C)c1nc(=O)n(C2CCCCC2)c(=O)n1C	inactive	

SMILES	outcome	AC50
Oc1ccc(C(c2ccc(O)cc2)(C(F)(F)F)C(F)(F)F)cc1	inactive	
CC#Cc1cc(C)nc(Nc2ccccc2)n1		13.1 µM (active)
O=C(N[C@H]1CN2CCC1CC2)c1cc2ccoc2cn1	inactive	
C[C@]12CCC(=O)C=C1CC[C@@H]1[C@@H]2CC[C@]2(C)C(=O)CC[C@@H]12		6.54 µM (active)
ClC1=C(Cl)[C@]2(Cl)[C@@H]3[C@@H]4C[C@@H]([C@H]5O[C@@H]45)[C@@H]3[C@@]1(Cl)C2(Cl)Cl	inactive	
Cc1cc(-c2ccc(N)c(C)c2)ccc1N		33.7 µM (active)
Clc1ccc(C(Cl)(Cl)Cl)cc1	inactive	
C1CC2OC2CC1C1CO1 (stereo not given)	inactive	
CCCCCCCCCc1ccc(O)cc1	inactive	
CCSC(=O)N(CC)C1CCCCC1	inactive	
CCC(C)(CC)c1cc(NC(=O)c2c(OC)cccc2OC)on1		14.2 µM (active)
CCOC(=O)C(O)(c1ccc(Cl)cc1)c1ccc(Cl)cc1	inactive	
O=C(O)C(F)(F)C(F)(F)C(F)(F)C(F)(F)C(F)(F)C(F)(F)C(F)(F)C(F)(F)F	inactive	
CCOP(=S)(OCC)SCSC(C)(C)C		50 µM (active)
Clc1ccc(Cl)cc1	inactive	
CCC(C)(c1ccc(O)cc1)c1ccc(O)cc1		80.3 µM (active)
C=CC(=O)NCNC(=O)C=C	inactive	
CCOCCOC(C)=O	inactive	
CC(C)(O)C(=O)Nc1ccc([N+](=O)[O-])c(C(F)(F)F)c1		25 µM (active)
O=S(=O)(O)C(F)(F)C(F)(F)C(F)(F)C(F)(F)C(F)(F)C(F)(F)F	inactive	

From PubChem BioAssay (EPA / NIEHS)
